system: T1, RSK2(Kin.Dom.1-N-terminal); settings: concentration: 1 μM, replicates: in singlicate; n = 1
T1 construct: gene RPS6KA3
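Further: KINOMEscan kinase panel screen.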

| Structure (SMILES) | %Inh [%] |
| --- | --- |
| Cc1cccc(-c2nc(-c3ccc(S(C)(=O)=O)cc3)sc2-c2ccncc2)c1 | 0 |
| CN1c2ccc(CNc3ccc(F)cc3)cc2-c2c(cnn2C)S1(=O)=O | 23 |
| O=C1Cc2cc(Nc3nc(NCc4cccc(S(=O)(=O)C(F)(F)F)c4)ncc3C(F)(F)F)ccc2N1 | 37 |
| COc1cc2c(cc1OC[C@@H](O)CO)ncc1c3ccc(C#N)cc3[nH]c21 | 80 |
| COc1ccc(S(=O)(=O)NC2CCN(c3cc(C)nc(Nc4cccc(C#N)c4)n3)CC2)cc1.O=C(O)C(F)(F)F [GSK1653539] | 0 |
| [2H]C([2H])(c1cccc(C(F)(F)F)c1C)n1ccn2c(=O)nc(N3CCOCC3)cc12 [GSK2336394] | 0 |
| Cc1cccc(-c2nc(Nc3ccc4ncsc4c3)c3ccccc3n2)n1 [GW867588] | 8 |
| COc1cc2ncn(-c3cc(OCc4sccc4Cl)c(C(N)=O)s3)c2cc1OC [GSK448459] | 30 |
| CCc1ccnc(/C=C/c2n[nH]c3cc(Sc4ccccc4C(=O)NC)ccc23)c1 | 8 |
| C[C@@H](Oc1cc(-n2cnc3ccc(NC(=O)NC(C)(C)C)cc32)sc1C(N)=O)c1ccccc1Cl [GSK346294] | 0 |
| COc1cc2c(cc1OCCN1CCN(C)CC1)ncc1c3ccc(C#N)cc3[nH]c21 | 61 |
| COCCNC(=O)c1ccc(-c2cc(C(=O)NC3CC3)cc(F)c2C)cc1 [GW868318] | 40 |
| COc1cc(Nc2nccc(N3CCC(NC(=O)c4cccc(NC(C)=O)c4)C3)n2)cc(OC)c1OC (stereo not shown) [GSK1379754] | 3 |
| CN1c2ccc(NCc3ccc(F)cc3)cc2-c2c(cnn2C)S1(=O)=O | 23 |
| Cc1nnc(-c2ccc3ncc(-c4ccc(S(C)=O)cc4)n3c2)o1 (stereo not shown) | 7 |
| O=C(NCCCN1CCOCC1)c1cccc(Nc2nccc(Nc3ccc(Oc4ccccc4)cc3)n2)c1 [GW663929] | 0 |
| Cc1cccc(Cn2ccn3c(=O)cc(N4CCOCC4)nc23)c1 [GSK2297542] | 11 |
| Nc1nc(-c2ccc3c(N)n[nH]c3c2)cc(N2CCCC2)n1 [GSK2227430] | 0 |

| Structure (SMILES) | %Inh [%] |
| --- | --- |
| Fc1ccc(-c2ncn(CCCN3CCOCC3)c2-c2cccnc2)cc1 [SB-211743] | 34 |
| O=C(NOCC1CC1)c1ccc(F)c(F)c1Nc1ccc(I)cc1Cl | 0 |
| NS(=O)(=O)c1cccc(-c2ccc3ncc(N4CCOCC4)nc3c2)c1 [GSK1535721] | 15 |
| Cn1ccc2ncnc(Oc3ccc(NC(=O)Nc4ccncc4)c(Cl)c3)c21 | 0 |
| NS(=O)(=O)c1cccc(-c2ccc3nccc(-c4cccc(S(N)(=O)=O)c4)c3c2)c1 [GW867253] | 31 |
| CCc1nc(-c2cccc(C)c2)c(-c2ccnc(NCc3ccccc3)c2)s1 | 0 |
| O=C(Nc1cccc(-c2nn3ncccc3c2-c2ccnc(Nc3cccc(C(F)(F)F)c3)n2)c1)c1c(F)cccc1F [GSK299495] | 22 |
| O=c1cc(N2CCOCC2)nc2n(Cc3cccc(F)c3)ccn12 [GSK2297430] | 0 |
| O=C1NC(=O)C(N2CCc3ccccc32)=C1c1cccc(Cl)c1 [SB-408010] | 0 |
| Cl.Oc1cccc(Nc2ccnc3cc(-c4ccncc4)ccc23)c1 [GW494601] | 12 |
| COc1ccc(COc2cc(-n3cnc4ccccc43)sc2C(N)=O)cc1 [GSK1024304] | 18 |
| COc1ccc(Nc2ncc(C#N)c(Nc3ccccc3C(N)=O)n2)cc1N1CCN(C)CC1.Cl [GSK1558669] | 100 |
| Cc1cn2c(=O)cc(N3CCOCC3)nc2n1Cc1cccc(Cl)c1Cl [GSK2334006] | 12 |
| N#Cc1c(N2CCOCC2)sc(-c2ccn[nH]2)c1-c1ccc(Cl)cc1 | 9 |
| N#Cc1ccc(-c2cc(-c3c[nH]nc3-c3ccccn3)ccn2)cc1 [GW693028] | 0 |
| Cc1nnc(-c2ccc3occ(-c4ccc(C(C)O)cc4)c3c2)o1 (stereo not shown) | 3 |
| Cc1c(Cn2c(C)nn3c(=O)cc(N4CCOC(C)C4)nc23)cccc1C(F)(F)F (stereo not shown) [GSK2344444] | 10 |

system: T2, RSK2(Kin.Dom.2-C-terminal); settings: concentration: 1 μM, replicates: in singlicate; n = 1
T2 construct: gene RPS6KA3

| Structure (SMILES) | %Inh [%] |
| --- | --- |
| Cc1cccc(-c2nc(-c3ccc(S(C)(=O)=O)cc3)sc2-c2ccncc2)c1 | 25 |
| CN1c2ccc(CNc3ccc(F)cc3)cc2-c2c(cnn2C)S1(=O)=O | 41 |
| O=C1Cc2cc(Nc3nc(NCc4cccc(S(=O)(=O)C(F)(F)F)c4)ncc3C(F)(F)F)ccc2N1 | 15 |
| COc1cc2c(cc1OC[C@@H](O)CO)ncc1c3ccc(C#N)cc3[nH]c21 | 0 |
| COc1ccc(S(=O)(=O)NC2CCN(c3cc(C)nc(Nc4cccc(C#N)c4)n3)CC2)cc1.O=C(O)C(F)(F)F [GSK1653539] | 0 |
| [2H]C([2H])(c1cccc(C(F)(F)F)c1C)n1ccn2c(=O)nc(N3CCOCC3)cc12 [GSK2336394] | 18 |
| Cc1cccc(-c2nc(Nc3ccc4ncsc4c3)c3ccccc3n2)n1 [GW867588] | 0 |
| COc1cc2ncn(-c3cc(OCc4sccc4Cl)c(C(N)=O)s3)c2cc1OC [GSK448459] | 21 |
| CCc1ccnc(/C=C/c2n[nH]c3cc(Sc4ccccc4C(=O)NC)ccc23)c1 | 0 |
| C[C@@H](Oc1cc(-n2cnc3ccc(NC(=O)NC(C)(C)C)cc32)sc1C(N)=O)c1ccccc1Cl [GSK346294] | 11 |
| COc1cc2c(cc1OCCN1CCN(C)CC1)ncc1c3ccc(C#N)cc3[nH]c21 | 42 |
| COCCNC(=O)c1ccc(-c2cc(C(=O)NC3CC3)cc(F)c2C)cc1 [GW868318] | 29 |
| COc1cc(Nc2nccc(N3CCC(NC(=O)c4cccc(NC(C)=O)c4)C3)n2)cc(OC)c1OC (stereo not shown) [GSK1379754] | 22 |
| CN1c2ccc(NCc3ccc(F)cc3)cc2-c2c(cnn2C)S1(=O)=O | 31 |
| Cc1nnc(-c2ccc3ncc(-c4ccc(S(C)=O)cc4)n3c2)o1 (stereo not shown) | 4 |
| O=C(NCCCN1CCOCC1)c1cccc(Nc2nccc(Nc3ccc(Oc4ccccc4)cc3)n2)c1 [GW663929] | 11 |
| Cc1cccc(Cn2ccn3c(=O)cc(N4CCOCC4)nc23)c1 [GSK2297542] | 33 |
| Nc1nc(-c2ccc3c(N)n[nH]c3c2)cc(N2CCCC2)n1 [GSK2227430] | 0 |

| Structure (SMILES) | %Inh [%] |
| --- | --- |
| Fc1ccc(-c2ncn(CCCN3CCOCC3)c2-c2cccnc2)cc1 [SB-211743] | 0 |
| O=C(NOCC1CC1)c1ccc(F)c(F)c1Nc1ccc(I)cc1Cl | 0 |
| NS(=O)(=O)c1cccc(-c2ccc3ncc(N4CCOCC4)nc3c2)c1 [GSK1535721] | 7 |
| Cn1ccc2ncnc(Oc3ccc(NC(=O)Nc4ccncc4)c(Cl)c3)c21 | 0 |
| NS(=O)(=O)c1cccc(-c2ccc3nccc(-c4cccc(S(N)(=O)=O)c4)c3c2)c1 [GW867253] | 56 |
| CCc1nc(-c2cccc(C)c2)c(-c2ccnc(NCc3ccccc3)c2)s1 | 0 |
| O=C(Nc1cccc(-c2nn3ncccc3c2-c2ccnc(Nc3cccc(C(F)(F)F)c3)n2)c1)c1c(F)cccc1F [GSK299495] | 0 |
| O=c1cc(N2CCOCC2)nc2n(Cc3cccc(F)c3)ccn12 [GSK2297430] | 0 |
| O=C1NC(=O)C(N2CCc3ccccc32)=C1c1cccc(Cl)c1 [SB-408010] | 0 |
| Cl.Oc1cccc(Nc2ccnc3cc(-c4ccncc4)ccc23)c1 [GW494601] | 23 |
| COc1ccc(COc2cc(-n3cnc4ccccc43)sc2C(N)=O)cc1 [GSK1024304] | 16 |
| COc1ccc(Nc2ncc(C#N)c(Nc3ccccc3C(N)=O)n2)cc1N1CCN(C)CC1.Cl [GSK1558669] | 7 |
| Cc1cn2c(=O)cc(N3CCOCC3)nc2n1Cc1cccc(Cl)c1Cl [GSK2334006] | 25 |
| N#Cc1c(N2CCOCC2)sc(-c2ccn[nH]2)c1-c1ccc(Cl)cc1 | 0 |
| N#Cc1ccc(-c2cc(-c3c[nH]nc3-c3ccccn3)ccn2)cc1 [GW693028] | 24 |
| Cc1nnc(-c2ccc3occ(-c4ccc(C(C)O)cc4)c3c2)o1 (stereo not shown) | 0 |
| Cc1c(Cn2c(C)nn3c(=O)cc(N4CCOC(C)C4)nc23)cccc1C(F)(F)F (stereo not shown) [GSK2344444] | 0 |
